Growth data for 37 compounds are collected here from PubChem BioAssay (NCI).

Compounds without any hit were thinned out: in the full panel of roughly 83,000, 20% have a hit.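 Interpretation: 100, growth as untreated; towards 0, rising growth inhibition; 0, no net growth; 0 to -100, cell death. Compounds scoring below 10 were considered active.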 Active and inactive are the calls of the source.

The assay concerns HL-60(TB) leukemia. The assay can be described thus: NCI-60 one-dose screen, 48 h (100 = growth as untreated, 0 = no growth, -100 = all killed). The note with it: 10 µM unless noted.
Consider `O=C(NOC(=O)c1ccccc1)c1ccccc1`, for which the growth is 87.1% (inactive).
On to `CN(C)C(CNc1oc(-c2cccc3ccccc23)nc1C#N)c1ccco1` (configuration not stated), for which the growth is 74.1% (inactive).
The result for `CCCCCCC/C=N/NC(=O)c1ccc(-n2cc(-c3ccccc3)nn2)cc1` reads 95.2% (inactive).
The figure for `CC(C)CCCC(=O)O` is 109% (inactive); for `CCN(CC)CCOC(COc1cc(C)cc(C)c1)COc1cc(C)cc(C)c1` it is 20.3% (inactive); for `CCCC1OC(c2ccco2)OCC1CC` (configuration not stated) it is 102% (inactive).
The result for `CCCOC(=O)c1nc(N(CC2CCCCC2)C(=O)NC)sc1/N=C/c1ccccc1` reads -9.46% (active).
Consider `COc1cc(C(=O)/C=C/c2cc(C(=O)c3cc(OC)c(OC)c(OC)c3)ccc2OC)ccc1N`, for which the growth is 3.92% (active).
The result for `C=C1C(=O)O[C@H]2[C@H]1CC/C(COC(=O)CSCC(=O)OC/C1=C/CC[C@@]3(C)O[C@H]3[C@H]3OC(=O)C(=C)[C@@H]3CC1)=C\CC[C@@]1(C)O[C@@H]21` reads -42% (active); that for `COc1cc(CNC(=O)CCCC/C=C/C(C)C)ccc1OCc1cn(-c2cccc([N+](=O)[O-])c2)nn1`, 109% (inactive); that for `CCN(CC)CCOc1ccccc1-n1c(C)ccc1-c1ccccc1`, 22.4% (inactive).
Regarding `O=C(C[N+](=O)[O-])c1ccc(Cl)cc1`, the growth was 104% (inactive).
The result for `O=S(=O)(Nc1cc(F)cc(Cl)c1)c1ccc(-c2cnc(C3CC3)o2)cc1` reads 7.71% (active).
For `CC1(C)CC[C@]2(C(=O)O)CC[C@]3(C)C(=CC[C@@H]4[C@@]5(C)C/C(=C/c6ccco6)C(=O)C(C)(C)[C@@H]5CC[C@]43C)[C@@H]2C1`, the growth is -16.4% [100 µM] (active).
`CCC(C)(C)c1cc(O)c(C(C)(C)CC)cc1O`: the growth was -9.67% (active).
With `Cn1ccc(=Nc2ccc(NC(=O)c3ccc(N=c4ccn(C)c5ccc([N+](=O)[O-])cc45)cc3)cc2)cc1`, the growth is 76.7% (inactive).
In the case of `COCCn1cc(-c2csc(-c3c[nH]c4ccc(Br)cc34)n2)c2cccnc21`, the growth is 20.5% (inactive).
The figure for `Cc1ccc(S(=O)(=O)N2CCN(C(=O)CSc3nc4ccc(C)cc4[nH]3)CC2)cc1` is -1.47% (active).
As for `C=C(C)[C@H]1CC/C(C)=C/CC[C@]2(C)O[C@H]2CC/C(COC(C)=O)=C\C1=O`, the growth is 117% (inactive).
The figure for `COc1ccc(-c2nsc3c2NC(=O)CC3c2cccc(OC)c2)cc1` (configuration not stated) is 6.13% (active); for `COc1ccc(NC(=O)CSc2oc(-c3ccccc3)nc2S(=O)(=O)c2ccc(Cl)cc2)c(OC)c1` it is 49.4% (inactive).
The result for `Cc1nc2sc(C(=O)Nc3cccc(Cl)c3C)c(N)c2cc1C(=O)/C=C/c1ccccc1` reads 2.75% (active).
For `CO/C=C/C(=O)c1cc2cnc3c(=N)cc(NC(=O)C(C)C)c([nH]1)c23`, the growth is -0.789% (active).
As for `C=C1C(=O)O[C@H]2[C@H]1CC/C(COC(=O)/C=C/c1cccnc1)=C\CC[C@@]1(C)O[C@@H]21`, the growth is -28% (active).
With `COc1cccc(OCC(O)CN2CCN(c3ccccc3)CC2)c1` (configuration not stated), the growth is 78.7% (inactive).
The figure for `O=c1[nH]c(Cc2nc3ccccc3s2)nc2cc(Br)ccc12` is 77% (inactive).
The figure for `CCCCCc1ccc(S(=O)(=O)Nc2cc(-c3csc(NC(C)=O)n3)ccc2N2CCN(C)CC2)cc1` is -61.7% (active); for `NC(=O)c1ccc2c(c1)OCO2` it is 103% (inactive).
Consider `COc1cc(/C=C/C(=O)Nc2ccc3c(c2)/C(=C\c2cccn2C)C(=O)N3)cc(OC)c1OC`, for which the growth was 40.6% (inactive).
The figure for `C=CC(=O)N1CCN(c2ccc3cccc(NC(=O)c4cnc(C)cn4)c3n2)CC1` is 26.6% (inactive); for `NC(=O)c1c(NC(=O)c2ccc3c(c2)OCO3)sc2c1CCC(=O)C2` it is -58.3% (active); for `O=C1c2c(c3c4ccccc4n(CCCCCCN4CCOCC4)c3c3[nH]c4ccccc4c23)C(=O)N1O` it is 77.7% (inactive).
For the compound `Cc1ccc(C2=N[C@H]3CCC[C@@H]3N(c3ccccc3)C(C(Cl)Cl)=N2)cc1`, the growth is 93.2% (inactive).
The figure for `Cc1nc([P+](c2ccccc2)(c2ccccc2)c2ccccc2)c(Sc2sc(-c3ccccc3)nc2[P+](c2ccccc2)(c2ccccc2)c2ccccc2)o1` is -17.9% (active); for `CC(C)C(C(=O)NCCN1CCOCC1)N1C(=O)/C(=C/c2ccc(Br)cc2)SC1=S` (configuration not stated) it is 101% (inactive).
Take `Nc1ncnc2c1N=C(c1ccc3c(c1)OCO3)CC(c1ccc(Cl)cc1)N2` (configuration not stated): the growth was 88.1% (inactive).
The result for `CN1C(=O)C(C2=NN(C=O)C(c3ccc(F)cc3)C2)C(=O)N(C)C1=O` (configuration not stated) reads 105% (inactive).
